This note sets out measurements from PubChem BioAssay.

Test [1] relates to Plasmodium falciparum Sir2 (PF13_0152, Sir2A). The experiment in a line: Plasmodium falciparum Sir2A binding compounds – biochemical, small-molecule microarray, 635 nm fluorescence, primary screen (AID 1098).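 Note: score merges spot fluorescence intensity with its signal-to-noise ratio.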 Conditions: fluorescence 635 nm, higher = more signal.
A short description of test [2]: probe aDKK1 binding to arrayed compounds – biochemical, biotinylated probe, 635/667 nm fluorescence, primary screen (AID 1099).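 Note: score merges 667nm spot fluorescence with signal to noise across triplicate slides.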 The note with it: small-molecule microarray, higher = more signal.
The nature of test [3]: probe aCHRDL2 binding to arrayed compounds – biochemical, biotinylated probe, 635/667 nm fluorescence, primary screen (AID 1100). Conditions: small-molecule microarray, higher = more signal.
Test [4] in a line: change in splice reporter luminescence, either direction, cell-based, HEK293, spliceosome inhibition project, primary screen (AID 1101).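 Note: HEK293 cells carrying a splicing-competent luciferase reporter gene; test concentration not given here.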 The note with it: HEK293 splicing luciferase reporter, 24 h, higher = more signal, called active from +8 up or from −8 down. In general terms: In a reporter assay the amount or activity of a reporter protein is the signal.
Test [5] has as its target Fibroblast growth factor 10 (Homo sapiens) (UniProt O15520). The experiment in a line: compounds binding fibroblast growth factor 10 – biochemical, small-molecule microarray, 635 nm fluorescence, primary screen (AID 1102). Conditions: FGF10 binding, fluorescence 635 nm, higher = more signal.
For test [6], the system named is glycogen synthase kinase-3 (GSK3A per assay name; protocol says GSK3B). The experiment in a line: compounds binding glycogen synthase kinase-3 – biochemical, small-molecule microarray, 635 nm fluorescence, GSK3A, primary screen (AID 1103). Note: the record names both GSK3A and GSK3B. Conditions: fluorescence 635 nm, higher = more signal.
Test [7] deals with Epidermal growth factor receptor (Homo sapiens) (UniProt P00533). The experiment in a line: compounds binding epidermal growth factor receptor – biochemical, small-molecule microarray, 635 nm fluorescence, primary screen (AID 1104).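 Note: score merges 667 nm emission intensity with spot signal to noise over triplicate slides.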 The note with it: EGFR binding, higher = more signal.
Epidermal growth factor receptor (Homo sapiens), sequence (P00533 whole entry, looked up): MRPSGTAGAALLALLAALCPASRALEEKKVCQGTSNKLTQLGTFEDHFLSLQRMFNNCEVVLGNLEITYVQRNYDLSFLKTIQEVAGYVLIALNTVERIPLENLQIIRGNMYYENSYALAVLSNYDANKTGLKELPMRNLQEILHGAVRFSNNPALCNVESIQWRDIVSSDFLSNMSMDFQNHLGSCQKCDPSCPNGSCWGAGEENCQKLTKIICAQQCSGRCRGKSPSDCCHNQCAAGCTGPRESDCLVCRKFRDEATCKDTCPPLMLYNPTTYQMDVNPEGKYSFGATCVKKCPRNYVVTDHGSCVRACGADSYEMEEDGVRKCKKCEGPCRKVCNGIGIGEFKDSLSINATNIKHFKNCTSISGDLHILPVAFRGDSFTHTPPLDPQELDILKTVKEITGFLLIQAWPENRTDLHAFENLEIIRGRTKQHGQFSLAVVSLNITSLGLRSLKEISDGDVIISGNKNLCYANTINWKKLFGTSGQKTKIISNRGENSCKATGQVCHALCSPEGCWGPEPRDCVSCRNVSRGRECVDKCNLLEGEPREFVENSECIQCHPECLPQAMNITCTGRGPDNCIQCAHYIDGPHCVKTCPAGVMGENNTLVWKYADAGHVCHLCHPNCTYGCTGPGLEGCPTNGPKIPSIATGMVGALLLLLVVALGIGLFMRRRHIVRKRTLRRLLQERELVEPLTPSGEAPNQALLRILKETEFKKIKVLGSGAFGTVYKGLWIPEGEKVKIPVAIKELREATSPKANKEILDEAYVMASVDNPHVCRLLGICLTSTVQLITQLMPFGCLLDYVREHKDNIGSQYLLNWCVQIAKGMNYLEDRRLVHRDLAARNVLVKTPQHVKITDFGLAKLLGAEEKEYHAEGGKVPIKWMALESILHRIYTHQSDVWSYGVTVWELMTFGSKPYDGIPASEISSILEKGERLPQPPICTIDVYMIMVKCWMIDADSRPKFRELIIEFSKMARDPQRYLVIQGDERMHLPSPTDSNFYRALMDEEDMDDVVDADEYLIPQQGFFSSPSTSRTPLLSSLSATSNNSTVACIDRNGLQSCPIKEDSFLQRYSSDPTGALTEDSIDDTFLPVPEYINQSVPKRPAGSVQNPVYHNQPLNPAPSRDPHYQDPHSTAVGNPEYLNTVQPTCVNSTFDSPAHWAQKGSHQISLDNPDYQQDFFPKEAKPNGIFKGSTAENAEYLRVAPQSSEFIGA
The target of test [8] is Follistatin-related protein 3 (Homo sapiens) (UniProt O95633). The experiment in a line: compounds binding follistatin-related protein 3 – biochemical, small-molecule microarray, 635 nm fluorescence, primary screen (AID 1105).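 Note: score merges emission near 667 nm and signal to noise per printed spot across three slides.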 Conditions: FSTL3 binding, higher = more signal.
Follistatin-related protein 3 (Homo sapiens), sequence (O95633 whole entry, looked up): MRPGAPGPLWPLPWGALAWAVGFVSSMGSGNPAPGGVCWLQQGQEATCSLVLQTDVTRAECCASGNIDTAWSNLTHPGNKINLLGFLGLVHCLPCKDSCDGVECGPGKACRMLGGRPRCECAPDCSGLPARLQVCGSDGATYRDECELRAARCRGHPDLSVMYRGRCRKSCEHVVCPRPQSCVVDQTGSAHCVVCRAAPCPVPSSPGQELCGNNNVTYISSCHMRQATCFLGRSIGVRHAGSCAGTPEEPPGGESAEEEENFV
The target in test [9] is Dickkopf-related protein 1 (Homo sapiens) (UniProt O94907). The experiment in a line: small molecules binding DKK1 protein – biochemical, small-molecule microarray, 635 nm fluorescence scan, primary screen (AID 1106).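 Note: score merges emission near 667 nm with signal to noise over three replicate slides.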 Conditions: higher = more signal.
Dickkopf-related protein 1 (Homo sapiens), sequence (O94907 whole entry, looked up): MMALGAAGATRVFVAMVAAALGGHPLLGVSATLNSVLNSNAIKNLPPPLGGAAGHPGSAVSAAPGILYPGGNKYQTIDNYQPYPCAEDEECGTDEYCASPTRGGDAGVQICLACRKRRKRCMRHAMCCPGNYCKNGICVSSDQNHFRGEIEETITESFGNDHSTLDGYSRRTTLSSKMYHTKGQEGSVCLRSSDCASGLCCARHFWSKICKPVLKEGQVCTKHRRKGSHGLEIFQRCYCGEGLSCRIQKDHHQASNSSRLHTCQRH
Test [10] has as its system Inhibin beta A chain (activin A). The experiment in a line: small molecules binding activin A – biochemical, small-molecule microarray, 635 nm fluorescence scan, primary screen (AID 1107).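 Note: mouse activin A protein probed at 4.33 µg/mL on printed slides; score merges bound-protein fluorescence near 667 nm with spot signal-to-noise.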 The note with it: INHBA, higher = more signal.
Test [11] deals with Human papillomavirus type 1a protein E7 (residues 44-93). The experiment in a line: small molecules binding HPV E7 44-93 – biochemical, small-molecule microarray, residues 44-93, 635 nm fluorescence, primary screen (AID 1108).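 Note: E7 fragment applied at 1 µg/mL in TBST for 1 h at 4 C; score combines spot fluorescence with its signal to noise ratio.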 The note with it: fluorescence 635 nm, higher = more signal.
Test [12] is described as follows: hepatitis C replication reporter changes, two-sided – Huh7 cells, luciferase reporter, HCV replication inhibitor project, primary screen (AID 1109).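 Note: huh7 hepatoma cells harbouring a luciferase neomycin HCV replicon reporter; luciferase luminescence as measure of HCV replicon replication; test concentration not given here.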 Conditions: Huh7 HCV replicon luciferase reporter, 48 h; higher = more signal.
The target in test [13] is Left-right determination factor 2 (Homo sapiens) (UniProt O00292). The experiment in a line: small molecules binding LEFTY2 protein – biochemical, small-molecule microarray, 635 nm fluorescence scan, primary screen (AID 1110). Conditions: higher = more signal.
Left-right determination factor 2 (Homo sapiens), sequence (O00292 whole entry, looked up): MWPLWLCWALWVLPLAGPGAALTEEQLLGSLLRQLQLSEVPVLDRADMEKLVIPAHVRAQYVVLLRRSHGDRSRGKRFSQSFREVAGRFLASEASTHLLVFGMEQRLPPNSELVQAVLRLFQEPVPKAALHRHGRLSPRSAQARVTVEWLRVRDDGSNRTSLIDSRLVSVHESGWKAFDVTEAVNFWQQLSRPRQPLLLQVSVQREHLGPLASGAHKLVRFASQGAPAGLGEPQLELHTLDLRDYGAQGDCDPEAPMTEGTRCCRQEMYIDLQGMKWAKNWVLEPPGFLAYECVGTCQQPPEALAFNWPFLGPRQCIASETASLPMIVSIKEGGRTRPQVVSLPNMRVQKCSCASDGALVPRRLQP
Test [14] deals with Calmodulin-1 (Homo sapiens) (UniProt P0DP23). The experiment in a line: small molecules binding calmodulin-1 with EGTA – biochemical, small-molecule microarray, Cy5-labelled CALM1, profiling panel (AID 1111).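 Note: labelled calmodulin applied in Tris saline Tween buffer holding calcium plus EGTA and DTT.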 The note with it: Cy5-CALM1 binding fluorescence, higher = more signal.
The target is the same in test [15]. The experiment in a line: small molecules binding Ca-loaded calmodulin-1 – biochemical, small-molecule microarray, Cy5-labelled CALM1, plus calcium, artefact control for SMM control-protein annotation, profiling panel (AID 1112).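 Note: score merges spot fluorescence with signal to noise from triplicate slides.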 Conditions: Cy5-CALM1 binding fluorescence, higher = more signal.
A short description of test [16]: probe aWnt5a binding to arrayed compounds – biochemical, biotinylated probe, 635/667 nm fluorescence, primary screen (AID 1113).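 Note: score merges 667 nm fluorescence intensity with signal-to-noise per printed feature.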 Conditions: small-molecule microarray, higher = more signal.
The nature of test [17]: probe aShh binding to arrayed compounds – biochemical, biotinylated probe, 635/667 nm fluorescence, primary screen (AID 1114).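 Note: probe is biotin-labelled aShh protein from a stem cell growth factor screen; measures binding of labelled protein to compounds printed on the slide; score merges feature fluorescence at 667 nm with signal-to-noise.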 Conditions: small-molecule microarray, higher = more signal.
Test [18] is described as follows: probe aNog binding to arrayed compounds – biochemical, biotinylated probe, 635/667 nm fluorescence, primary screen (AID 1115).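 Note: probe is biotinylated aNog protein used at 0.15 µg/mL for 1 h at 4 C; z-score combines 667 nm fluorescence of each spot with its signal to noise.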 Conditions: small-molecule microarray, higher = more signal.
Test [19] deals with Torsin-1A-interacting protein 1 (Homo sapiens) (UniProt Q5JTV8). The experiment in a line: compound microarray binding of lysate hLAP1 – cell lysate, small-molecule microarray, COS7 lysate, 635/667 nm fluorescence, primary screen (AID 1116). The note with it: 635 nm fluorescence, higher = more signal.
Torsin-1A-interacting protein 1 (Homo sapiens), sequence (Q5JTV8 whole entry, looked up): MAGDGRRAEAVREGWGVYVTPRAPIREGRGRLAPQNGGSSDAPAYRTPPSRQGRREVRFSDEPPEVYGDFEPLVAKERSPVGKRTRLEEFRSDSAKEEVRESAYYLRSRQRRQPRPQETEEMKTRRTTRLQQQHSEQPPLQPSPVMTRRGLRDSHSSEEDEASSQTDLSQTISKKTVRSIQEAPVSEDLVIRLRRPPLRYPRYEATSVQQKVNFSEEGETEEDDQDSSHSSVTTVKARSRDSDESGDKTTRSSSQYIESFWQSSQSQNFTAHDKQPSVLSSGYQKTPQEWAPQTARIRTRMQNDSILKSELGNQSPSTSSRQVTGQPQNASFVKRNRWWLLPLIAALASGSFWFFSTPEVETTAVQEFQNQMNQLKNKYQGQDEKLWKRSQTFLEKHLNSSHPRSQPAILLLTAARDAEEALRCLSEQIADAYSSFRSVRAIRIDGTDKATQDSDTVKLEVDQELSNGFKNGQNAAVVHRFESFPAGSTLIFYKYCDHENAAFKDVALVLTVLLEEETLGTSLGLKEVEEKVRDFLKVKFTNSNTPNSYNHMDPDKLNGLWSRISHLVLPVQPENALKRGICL
Test [20] has as its target Alpha-bungarotoxin (Bungarus multicinctus) (UniProt P60615). The experiment in a line: compounds binding labelled alpha-BTX control protein – biochemical, small-molecule microarray, Alexa647 label, 635/667 nm fluorescence, artefact control for SMM control protein annotation, profiling panel (AID 1117). Conditions: alpha-BTX-A647 binding fluorescence, higher = more signal.

Molecules are shown by their SMILES. The source made the active and inactive calls.

Fibroblast growth factor 10 (Homo sapiens), sequence (O15520 whole entry, looked up): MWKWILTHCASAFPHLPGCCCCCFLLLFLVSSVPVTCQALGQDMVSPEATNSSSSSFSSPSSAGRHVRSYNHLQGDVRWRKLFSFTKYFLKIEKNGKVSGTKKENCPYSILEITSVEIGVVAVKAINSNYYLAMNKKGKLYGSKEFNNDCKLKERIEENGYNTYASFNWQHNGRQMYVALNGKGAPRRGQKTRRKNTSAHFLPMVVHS
Alpha-bungarotoxin (Bungarus multicinctus), sequence (P60615 whole entry, looked up): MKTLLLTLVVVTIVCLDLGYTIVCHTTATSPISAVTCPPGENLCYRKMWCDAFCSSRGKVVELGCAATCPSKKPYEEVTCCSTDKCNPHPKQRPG

For the compound `CCOC(=O)[C@H](CC(C)C)NC(=O)CCC1CC(OC(=O)NCc2cccc3ccccc23)CC2(CCCC(COC(=O)NCCN3CCOCC3)O2)O1` (stereo not given in full), the composite z-score is 0.608 in test [1]; -0.265 in test [2]; -0.668 in test [3]; 0.763 in test [5]; 1.28 in test [6]; 0.416 in test [7]. In addition, the composite z-score in [8] amounted to 0.707; in [9], 0.652; in [10] it was 0.209; in test [11] it was 1.26; in test [13], 0.444; in test [14], 0.144. Further, the composite z-score is -0.854 in [15]; -0.176 in test [16]; -0.0605 in test [17]; -0.261 in test [18]; 0.217 in test [19]; 0.548 in test [20]. In addition, the z-score is -0.746 (inactive) in test [4] and -0.814 in [12].

As for `O=C1[C@H]2[C@H]3[C@H](O)[C@H](O)CC(=NOCc4ccccc4)[C@H]3CC[C@H]2C(=O)N1c1cccc(Oc2ccccc2)c1`, the composite z-score in [1] was 0.669; in test [2] it was -0.421; in [3], -0.469; in test [5], 0.787; in test [6], 0.596; in test [7], 0.349. For the same compound, the composite z-score in test [8] was 0.911; in test [9] it was 0.487; in test [10], -0.0134; in [11] it was 0.934; in test [13], 0.389; in test [14], 0.364. The composite z-score in [15] was -0.177; in [16] it was 0.0145; in test [17] it was -0.16; in [18], -0.305; in test [19], 0.683; in [20], 0.684. The z-score in [4] is 0.639 (inactive); in test [12], 0.162.

With `O=C1c2ccccc2[C@@]2(Cc3ccccc3N(C3CC3)C2=O)[C@H](c2ccc(CO)cc2)N1Cc1ccccc1C(F)(F)F`, the composite z-score was -0.0922 in test [1]; 0.261 in test [2]; 0.281 in test [3]; -0.837 in [5]; -0.433 in test [6]; -0.942 in test [7]. Also, the composite z-score in [8] was -0.672; in test [9], -1.2; in [10], 0.394; in test [11] it was 0.223; in test [13], -1.18; in test [14], -0.48. Further, the composite z-score in [15] was -0.382; in [16], -0.154; in [17], 0.0545; in test [18], -0.23; in test [19], 0.188; in [20], -1.37. Further, the z-score in test [4] is -0.628 (inactive); in [12] it was -2.39.

Consider `C=C(/C(=C/C[C@H](OC(=O)c1ccncc1)c1ccc(OCCO)cc1)c1cnc2ccccc2c1)C(C)C`, for which the composite z-score in test [1] is 0.933; in [2], -0.196; in test [3] it was -0.163; in [5], 1.61; in test [6] it was 1.07; in test [7], 1.07. Besides, the composite z-score in test [8] was found to be 1.38; in test [9], 0.856; in test [10], 1.7; in test [11], 1.31; in test [13], 1.06; in test [14] it was 0.0481. Moreover, the composite z-score in test [15] was -0.708; in test [16] it was 0.0324; in [17], 0.13; in [18] it was -0.338; in test [19], 2.24; in test [20], 1.67. The values for the z-score in [4] and in test [12] were 0.215 (inactive) and -2.01, respectively.

With `COCCOC(=O)N1C(=O)[C@@]2(c3cc(C#CC4(O)CCCCCC4)ccc31)[C@H](c1ccc(OCCO)cc1)N1[C@H](c3ccccc3)[C@H](c3ccccc3)OC(=O)[C@H]1[C@@H]2C(=O)NC[C@H](O)c1ccccc1`, the composite z-score in test [1] was found to be 0.933; in test [2] it was 0.0678; in test [3] it was 0.389; in [5] it was 1.18; in [6], 1.29; in [7] it was 0.258. Also, the composite z-score worked out at 0.432 in test [8]; 0.208 in test [9]; 0.527 in test [10]; 1.44 in [11]; 0.358 in test [13]; 1.28 in test [14]. Besides, the composite z-score in test [15] is 0.311; in [16], 0.0079; in test [17], -0.0289; in test [18], 0.385; in [19], 1.26; in test [20], 2.17. Besides, the z-score is -0.268 (inactive) in test [4] and -2.32 in test [12].
